# Reference: PubChem BioAssay (NCI)
# About 83,000 compounds went through this panel and 20% of them were active in at least one assay; those are over-represented in the sample as a whole.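 Assay: single dose, 48 h. Readout: percent growth (0 = no net growth; negative = cell death). Active: <10.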 Values without a mark were called inactive. The source made the active and inactive calls.
# Tested on: TK-10 renal
# Experiment: NCI-60 one-dose screen, 48 h (100 = growth as untreated, 0 = no growth, -100 = all killed)
# Conditions: 10 µM unless noted
row,SMILES,growth
1,c1ccc2c(Cc3csc4ccccc34)csc2c1,106%
2,COc1ccc(-c2[nH]nc(N)c2-c2cc(OC)c(OC)c(OC)c2)cc1,34.9%
3,Cc1nc2ccc(Nc3nc(NCCN4CCOCC4)nc(Nc4ccc(F)cc4)n3)cc2n1Cc1ccccc1,60.6%
4,COc1ccc(C2CC(c3ccc(Nc4ccnc5cc(Cl)ccc45)cc3)=NN2c2ccccc2)cc1 (configuration not stated),109%
5,COc1ccc(C(=O)/C=C/c2cn(-c3ccccc3)nc2-c2cccc(Nc3ccnc4cc(Cl)ccc34)c2)cc1,120%
6,Clc1ccc(Nc2ncnc3c2sc2ncccc23)c(Cl)c1,59.6%
7,Nc1nonc1-c1nc2ccccc2n1Cc1ccc(F)cc1,55.9%
8,CC(C)(C)c1ccc(Cn2c(-c3nonc3N)nc3ccccc32)cc1,81.9%
9,COC1=CC(c2ccc[nH]2)=N/C1=C\c1[nH]c(C)c(C(=O)CCCCCCCCC(=O)O[C@H]2CC[C@H]3C4CCc5cc(O)ccc5C4CC[C@]23C)c1C (some centres not stated),34.1%
10,CCCOC(=O)C1c2cc3c(cc2CC(C)C1C(=O)OCCC)OCO3 (configuration not stated),94.2%
11,Fc1ccc(-c2ccnc3nc(-c4ccncc4)nn23)cc1,96.6%
12,COc1cc(C2CC(c3cccc(Nc4ccnc5cc(Cl)ccc45)c3)=NN2c2ccccc2)cc(OC)c1OC (configuration not stated),75.4%
13,COc1cc(C2CC(c3ccc(Cl)cc3)=NN2C=O)ccc1OS(=O)(=O)c1ccc(C)cc1 (configuration not stated),110%
14,NC(N)=N/N=C/c1ccccc1,93.5%
15,Clc1ccc(-c2nc(Br)cn3ccnc23)cc1,85.7%
16,CCCCCCCCCCCCCCCc1cc(O)ccc1[N+](=O)[O-],112%
17,COc1ccc(OC)c(Nc2nc(-c3c(C)nc4sccn34)cs2)c1,98%

row,SMILES,growth
1,CC1=NOCC(=O)N1,103%
2,COc1ccc(C2=Nn3c(nnc3-c3ccc(Cl)cc3N)SC2)cc1,130%
3,Nc1c(C(=O)c2ccc(Br)cc2)sc2nc3c(cc12)CCCC3,108%
4,O=C(N=Nc1c(Cl)c(O)c2ccccc2c1O)C(=O)Nc1cccc(C(F)(F)F)c1,116%
5,CCCCn1c(C)nc2ccc(Nc3nc(Cl)nc4nc[nH]c34)cc21,67.3%
6,Cc1cc(C)c2c(n1)sc1c(Nc3ccc(OCc4ccccc4)cc3)ncnc12,92.4%
7,COc1ccc(/C=C2\CCCC3=C2N=C2SC(C)=NN2C3c2ccc(OC)c(OC)c2)cc1OC (configuration not stated),25.6%
8,Cc1cc(C)c2c(n1)sc1c(Nc3ccc(Cl)cc3Cl)ncnc12,56.7%
9,COc1cc(C(=O)/C=C/c2cn(-c3ccccc3)nc2-c2cccc(Nc3ccnc4cc(Cl)ccc34)c2)cc(OC)c1OC,133%
10,O=c1c2sc3ncc(Cl)cc3c2nnn1-c1cccc(Cl)c1,93%
11,Cc1ccc(C2CC(c3cccs3)=NN2c2ccc(S(N)(=O)=O)cc2)s1 (configuration not stated),94.8%
12,COc1cc(C2C=C(C)N=C3SC=NN32)cc(OC)c1OC (configuration not stated),109%
13,COc1ccc2cc(-c3nc(C)c(C(C)=O)c(-c4ccc(C)cc4)n3)ccc2c1,93.9%
14,C=CCn1c(C)nc2cc(Nc3nc(N4CCOCC4)nc4nc[nH]c34)ccc21,92.4%
15,O=C1C(Cl)=C(N/N=c2/[nH][nH]/c(=N/NC3=C(Cl)C(=O)c4ccccc4C3=O)c3ccccc23)C(=O)c2ccccc21,130%
16,Cc1ccc2cc3c(NC(=O)c4cccnc4)nn(C)c3nc2c1,103%
17,Cc1ccc(-c2nc3ccccc3c(=O)n2/N=C/c2cccc3ccccc23)cc1,101%

# Tested on: ACHN renal
# Experiment: as above
# Conditions: 10 µM unless noted
row,SMILES,growth
1,COc1ccc(-c2[nH]nc(N)c2-c2cc(OC)c(OC)c(OC)c2)cc1,25.5%
2,Cc1nc2ccc(Nc3nc(NCCN4CCOCC4)nc(Nc4ccc(F)cc4)n3)cc2n1Cc1ccccc1,52.2%
3,COc1ccc(C2CC(c3ccc(Nc4ccnc5cc(Cl)ccc45)cc3)=NN2c2ccccc2)cc1 (configuration not stated),97.2%
4,CCCCn1c(C)nc2cc(Nc3nc(Cl)nc4nc[nH]c34)ccc21,85.8%
5,COc1ccc(C(=O)/C=C/c2cn(-c3ccccc3)nc2-c2cccc(Nc3ccnc4cc(Cl)ccc34)c2)cc1,103%
6,Clc1ccc(Nc2ncnc3c2sc2ncccc23)c(Cl)c1,9.32% (active)
7,Nc1nonc1-c1nc2ccccc2n1Cc1ccc(F)cc1,68.1%
8,CC(C)(C)c1ccc(Cn2c(-c3nonc3N)nc3ccccc32)cc1,77.3%
9,COC1=CC(c2ccc[nH]2)=N/C1=C\c1[nH]c(C)c(C(=O)CCCCCCCCC(=O)O[C@H]2CC[C@H]3C4CCc5cc(O)ccc5C4CC[C@]23C)c1C (some centres not stated),24.3%
10,CCCOC(=O)C1c2cc3c(cc2CC(C)C1C(=O)OCCC)OCO3 (configuration not stated),101%
11,Fc1ccc(-c2ccnc3nc(-c4ccncc4)nn23)cc1,104%
12,COc1cc(C2CC(c3cccc(Nc4ccnc5cc(Cl)ccc45)c3)=NN2c2ccccc2)cc(OC)c1OC (configuration not stated),45%
13,COc1cc(C2CC(c3ccc(Cl)cc3)=NN2C=O)ccc1OS(=O)(=O)c1ccc(C)cc1 (configuration not stated),90.9%
14,NC(N)=N/N=C/c1ccccc1,106%
15,COc1ccc(Nc2ncnc3c2sc2nc(C)cc(C)c23)cc1,97.2%
16,CCCCCCCCCCCCCCCc1cc(O)ccc1[N+](=O)[O-],91.9%
17,CCOC(=O)c1ccccc1SC(C[N+](=O)[O-])c1ccccc1 (configuration not stated),88.7%

row,SMILES,growth
1,COc1ccc(OC)c(Nc2nc(-c3c(C)nc4sccn34)cs2)c1,79.5%
2,CC1=NOCC(=O)N1,102%
3,CC(C)CC(NC(=O)OCC1c2ccccc2-c2ccccc21)C(=O)O (configuration not stated),112%
4,Nc1c(C(=O)c2ccc(Br)cc2)sc2nc3c(cc12)CCCC3,96.3%
5,O=C(N=Nc1c(Cl)c(O)c2ccccc2c1O)C(=O)Nc1cccc(C(F)(F)F)c1,58.4%
6,CCCCn1c(C)nc2ccc(Nc3nc(Cl)nc4nc[nH]c34)cc21,79%
7,Cc1cc(C)c2c(n1)sc1c(Nc3ccc(OCc4ccccc4)cc3)ncnc12,106%
8,COc1ccc(/C=C2\CCCC3=C2N=C2SC(C)=NN2C3c2ccc(OC)c(OC)c2)cc1OC (configuration not stated),20.7%
9,Cc1cc(C)c2c(n1)sc1c(Nc3ccc(Cl)cc3Cl)ncnc12,11.7%
10,O=c1c2sc3ncc(Cl)cc3c2nnn1-c1cccc(Cl)c1,46.1%
11,COc1cc(C2C=C(C)N=C3SC=NN32)cc(OC)c1OC (configuration not stated),102%
12,COc1ccc2cc(-c3nc(C)c(C(C)=O)c(-c4ccc(C)cc4)n3)ccc2c1,98.7%
13,C=CCn1c(C)nc2cc(Nc3nc(N4CCOCC4)nc4nc[nH]c34)ccc21,93.7%
14,O=C1C(Cl)=C(N/N=c2/[nH][nH]/c(=N/NC3=C(Cl)C(=O)c4ccccc4C3=O)c3ccccc23)C(=O)c2ccccc21,61.9%
15,Cc1ccc2cc3c(NC(=O)c4cccnc4)nn(C)c3nc2c1,89%
16,Cc1ccc(-c2nc3ccccc3c(=O)n2/N=C/c2cccc3ccccc23)cc1,80.7%
